Three molecules from PubChem BioAssay (NCATS) can be followed below.

Test [1] has as its target Lysosomal acid glucosylceramidase (Homo sapiens) (UniProt P04062). Put plainly: Glucocerebrosidase-p2 (AID 348; in the data active means potency below about 10 µM; further: potency means the concentration at half of the fitted maximal effect). The settings on record: purified GBA, blue fluorogenic substrate, 40 min. In short, it runs like this:
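Normal human glucocerebrosidase (0.2 nM) with blue fluorogenic substrate (80 uM final) in citrate/phosphate pH 5.9 with 10mM sodium taurocholate, 0.01% tween-20; 40 min RT, NaOH/glycine stop; fluorescence Ex 365/Em 440; AC50 from a titration from 0.6 nM upwards.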

Test [2] can be described thus: AP1 Signaling Pathway (AID 357; active means well fitted curve in either direction with a large enough effect, not every such curve was filed as active; further: on the % scale 0 is the no-effect control and ±100 the full control effect). The settings on record: ME-180 AP-1-bla reporter, EGF-induced, beta-lactamase ratio, 5 h; at 7.69 µM (top of the series) unless noted. The method, boiled down:
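ME-180 cells with beta-lactamase reporter under AP-1 response element, stimulated with EC50 EGF; compounds tested in titration series, 5 h at 37 °C. CCF4 substrate added 2.5 h at room temperature; 460/530 nm emission ratio gave %activity and AC50.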

Test [3] addresses Cytochrome P450 1A2 (Homo sapiens) (UniProt P05177). Put plainly: p450-cyp1a2 (AID 410; calls by dose curve; further: potency means the concentration at half of the fitted maximal effect). Conditions: recombinant CYP1A2, luciferin-ME demethylation, luminescence; series mostly up to 57 µM. The method, boiled down:
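20nM CYP1A2, 100uM Luciferin-ME (=Km), 100mM KPO4; cpd 10 min RT; +NADPH regen, 60 min RT; stop/detect 20 min; luminescence. Normalized to furafylline 57 uM = full inhibition.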

The nature of test [4]: Stat Signaling Pathway (AID 446; active means well fitted curve in either direction with a large enough effect, not every such curve was filed as active;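 further: ME-180 cervical cancer cells given 40 pM IL-6 alongside compound; SIE-controlled beta-lactamase reporter measured as 460/530 nm FRET emission ratio; on the % scale 0 is the no-effect control and ±100 the full control effect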). The settings on record: ME-180 (cervical carcinoma) SIE beta-lactamase reporter, IL-6 stimulated, 5 h; at 7.69 µM (top of the series) unless noted. The method, boiled down: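 Overnight-plated ME-180 cells bearing a STAT Inducible Element beta-lactamase reporter; 5 h co-exposure to compound and 40 pM IL-6; values normalized to 300 pM IL-6 and 125 nM JAK inhibitor controls.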

Test [5] has as its target Glucocorticoid receptor (Homo sapiens) (UniProt P04150). Put plainly: GR-GFP Redistribution (AID 450;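 active means compounds whose dose series gives a full or clear partial fitted curve of increased nuclear translocation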; further: potency means the concentration at half of the fitted maximal effect). The settings on record: U2OS GR-GFP nuclear translocation, laser cytometry, 2 h.
Test [6] shares this target. Put plainly: GR-EFC Redistribution (AID 451; calls by dose curve; further: potency means the concentration at half of the fitted maximal effect). The settings on record: CHO-K1 GR-EFC translocation, beta-gal luminescence, 2 h. In short, it runs like this: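 CHO-K1 cells stably expressing nuclear-localized β-gal enzyme acceptor and GR fused C-terminally to the enzyme donor fragment; ligand-driven nuclear translocation restores β-gal by complementation. Compounds titrated up to 46 uM final, 2 h at 37 °C; luminescence read.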

In test [7] the target is Mitogen-activated protein kinase 10 (Mus musculus) (UniProt Q61831). Put plainly: JNK3 AlphaScreen Assay (AID 530; active means well fitted curve in either direction with a large enough effect, not every such curve was filed as active;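 further: kinase came from lysate of stimulated human HepG2 cells; signal reports phosphorylation of biotinylated GST-cJun 1-79 at Ser73 with 10 µM ATP; on the % scale 0 is the no-effect control and ±100 the full control effect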). The settings on record: JNK3 lysate, c-Jun phosphorylation; series mostly up to 57.1 µM. In short, it runs like this:
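Biotinylated GST-cJun(1-79) served as substrate for JNK3 in HepG2 lysates stimulated with IL-1beta and TNF-alpha. ATP was 10 uM final, pH 7.6. Ser73 phosphorylation was quantified by AlphaScreen (680 nm excitation).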
(In Alpha technology, singlet oxygen from a donor bead excites a nearby acceptor bead.)

In test [8] the target is Cytochrome P450 3A4 (Homo sapiens) (UniProt P08684). Put plainly: qHTS Assay for Activators of Cytochrome P450 3A4 (AID 885). Further: nearly all actives have a fitted effect of over 65% in size. Conditions: recombinant CYP3A4, Luciferin-PPXE luminescence, 60 min; series mostly up to 57.1 µM. In short, it runs like this: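 Using 20nM recombinant human CYP3A4 in potassium phosphate (200mM), substrate Luciferin-PPXE at 25uM, luminescent luciferin detection followed a 60-min RT NADPH reaction; data scaled to 57 uM ketoconazole.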
On the technique in general: In qHTS, concentration-response curves come from the screen itself.

The target in test [9] is Cytochrome P450 2D6 (Homo sapiens) (UniProt P10635). Put plainly: qHTS Assay for Inhibitors and Substrates of Cytochrome P450 2D6 (AID 891). Further: potency means the concentration at half of the fitted maximal effect; nearly all actives have a fitted effect of over 60% in size. The settings on record: recombinant CYP2D6, luciferin-ME EGE luminescence; series mostly up to 57.1 µM. The method, boiled down:
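Luminescent read-out of luciferin formed by 5 nM human CYP2D6 demethylating 30 uM Luciferin-ME EGE (Km level) over 60 min at room temperature after NADPH regeneration addition. Data normalized to full inhibition by 1.43 uM quinidine.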

Test [10] in a line: Confirmation and Secondary Assay for Modulators of Hemoglobin Beta Chain Splicing at IVS2 654 locus (AID 910). Further: % of control where 0% means no effect. The settings on record: HeLa EGFP-654 splicing reporter, GFP fluorescence, 48 h; series mostly up to 38.3 µM. In short, it runs like this:
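HeLa cells stably carrying EGFP interrupted by mutant beta-globin IVS2-654 intron (CMV-driven) were treated with compound for 2 days at 37C; corrected splicing was scored as total peak GFP intensity per well (488 nm excitation, 500-520 nm emission).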

A short description of test [11]: Confirmation and Secondary Assay for Modulators of Hemoglobin Beta Chain Splicing at IVS2 705 locus (AID 930).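 Further: HeLa cells stably expressing the EGFP-705 splicing reporter; GFP fluorescence per well restored by corrected splicing of the IVS2-705 intron in EGFP; % of control where 0% means no effect.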 The settings on record: HeLa EGFP-705 splicing reporter, GFP fluorescence, 48 h; series mostly up to 38.3 µM. In short, it runs like this:
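Read-out: total peak GFP fluorescence per well (488 nm excitation, 500-520 nm emission) by laser-scanning cytometry. Cells: HeLa EGFP-705 splicing reporter, 2 days compound exposure in Optimem/2% FCS.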

Test [12] in a line: qHTS Assay for Lipid Storage Modulators (AID 1519; calls by dose curve). Conditions: Drosophila S3 cells, BODIPY lipid droplet/cell ratio, laser cytometry, cells loaded with oleic acid; for activity change, negative = inhibition: at 57.5 µM (top of the series). The method, boiled down: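 Cells seeded at 5,000 per well were treated with compounds over a concentration series and loaded with oleic acid (400 uM, as added). Lipid droplet fluorescence (488 nm excitation, 500-530 nm channel) was read by laser-scanning cytometry and normalized to 20 uM Triacsin C.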

In test [13] the target is Ubiquitin carboxyl-terminal hydrolase 1 (Homo sapiens) (UniProt O94782). Put plainly: Inhibitors of USP1/UAF1: Pilot qHTS (AID 504865).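 Further: rhodamine fluorescence freed from ubiquitin-rhodamine substrate followed over time; top concentration of the series differs between compounds; on the % scale 0 is the no-effect control and ±100 the full control effect; nearly all actives have a fitted effect of over 35% in size.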 Conditions: purified USP1/UAF1, Ub-rhodamine cleavage fluorescence; series mostly up to 54.9 µM. In short, it runs like this: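 Kinetic fluorescence assay: 1nM USP1/UAF1, 15 min compound preincubation, then 150nM Ub-Rho; 480/540 nm.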

Test [14] can be described thus: Counterscreen qHTS for small molecule stabilizers of the endoplasmic reticulum resident proteome: GLuc-NoTag assay (AID 1508627).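 Further: 0% = thapsigargin alone and -100% = DMSO vehicle control.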 Conditions: Gaussia luciferase NoTag secretion counterscreen, luminescence, thapsigargin 100 nM for final 4 h; series mostly up to 76.4 µM. In short, it runs like this: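 Secreted GLuc lacking the SERCaMP modification is measured in SH-SY5Y cells exposed to compound for 19 h and then to thapsigargin (100 nM, 4 h) to deplete ER calcium; hits retested at 11 concentrations, up to 76.6 uM.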
In general terms: Counterscreens check selectivity or assay interference.

Test [15] is described as follows: Confirmatory qHTS for small molecule stabilizers of the endoplasmic reticulum resident proteome: Secreted ER Calcium Modulated Protein (SERCaMP) assay (AID 1508628). Further: nearly all actives have a fitted effect of over 40% in size. Further: potency means the concentration at half of the fitted maximal effect. Conditions: SERCaMP secreted luciferase ER calcium/proteostasis reporter; series mostly up to 76.3 µM. The method, boiled down: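 GLuc-SERCaMP-expressing SH-SY5Y cells, pretreated 16 h with compound, are challenged with thapsigargin to empty ER calcium stores; after 4 h, coelenterazine is added directly to the medium and luminescence is imaged.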

Test [16] can be described thus: Cell Viability qHTS for small molecule stabilizers of the endoplasmic reticulum resident proteome (AID 1508629).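 Further: human SH-SY5Y neuroblastoma cells carrying the GLuc-SERCaMP reporter; compound exposure about 46 h in total before the viability read; on the % scale 0 is the no-effect control and ±100 the full control effect.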 The settings on record: cell viability counter-screen, 100 nM thapsigargin for final 4 h.
A short description of test [17]: NFAT Signaling Pathway (AID 444; active means well fitted curve in either direction with a large enough effect, not every such curve was filed as active). The settings on record: Jurkat NFAT-bla M1, carbachol, beta-lactamase ratio, 5 h; at 7.69 µM (top of the series) unless noted. The method, boiled down: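 Jurkat cells carrying an NFAT-driven β-lactamase reporter and co-transfected muscarinic M1 receptor were treated with compound plus carbachol (1 uM final, an EC50 level) for 5 h at 37 °C. CCF4 loading followed for 1 h at RT; 460/530 nm ratio gave %activity.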

For test [18], the target named is 3',5'-cyclic-AMP phosphodiesterase 4B (Homo sapiens) (UniProt Q07343). Put plainly: qHTS Assay for Inhibitors of PDE-IV (AID 607; active means well fitted activation curve with a large enough effect in the main read-out, with a control signal flat, not every such curve was filed as active; further: % of control where 0% means no effect). The settings on record: HEK293 ACTOne CNG channel cells, membrane potential fluorescence; series mostly up to 22.9 µM. In short, it runs like this:
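Live HEK293 cells with a modified cyclic nucleotide-gated (CNG) channel report intracellular cAMP via membrane-potential dye fluorescence (ex 535/em 590 nm). Endogenous PDE-IV was targeted. Compounds were tested at up to 22.9 uM final; RO 20-1724 100 uM served as control.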

For test [19], the target named is Dual specificity protein kinase CLK4 (Homo sapiens) (UniProt Q9HAZ1). Put plainly: qHTS Assay for Inhibitors of CDC-like Kinase 4 (ADP-Glo Assay) (AID 1771). Further: on the % scale 0 is the no-effect control and ±100 the full control effect; nearly all actives have a fitted effect of over 70% in size. Conditions: recombinant CLK4, ADP-Glo luminescence; series mostly up to 80 µM. The method, boiled down: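 25 nM Clk4, 100 uM RS peptide, 1 uM ATP (final); 2 mM MgCl2, 0.5 mM EGTA, 2.5 mM DTT, 0.01% Triton X-100; 1 hr RT. ADP-Glo readout: ATP depletion 45 min, conversion/luciferase 30 min, luminescence.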

Test [20] has the same target. Put plainly: qHTS Assay for Inhibitors of CDC-like Kinase 4 (ADP-FP Assay) (AID 1795).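 Further: recombinant human CLK4 phosphorylating RS repeat peptide at 1 µM ATP; on the % scale 0 is the no-effect control and ±100 the full control effect; nearly all actives have a fitted effect of over 60% in size.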 Conditions: Transcreener ADP fluorescence polarization; series mostly up to 50 µM. In short, it runs like this: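 Inhibition of ADP formation by 6.25 nM Clk4 is measured using 1 uM ATP and 100 uM RS repeat peptide over one hour. Produced ADP displaces a fluorescent tracer from antibody, lowering polarization.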

Setting [21] is: measured here: cell count channel max response.
[22] abbreviates: measured here: lipid channel max response.

Records with an inconclusive call do not appear. The source made the active and inactive calls. Unless noted, the call rests on the fitted dose curve; in most records, active means well fitted curve in the direction sought with a large enough effect; inconclusive means small, poorly fitted or top-dose-only effect, or another doubt; inactive means no such curve, though single readings can be large; an effect the other way counts as inactive or inconclusive.

Glucocorticoid receptor (Homo sapiens), sequence (P04150 whole entry, looked up, the tested form may be a part): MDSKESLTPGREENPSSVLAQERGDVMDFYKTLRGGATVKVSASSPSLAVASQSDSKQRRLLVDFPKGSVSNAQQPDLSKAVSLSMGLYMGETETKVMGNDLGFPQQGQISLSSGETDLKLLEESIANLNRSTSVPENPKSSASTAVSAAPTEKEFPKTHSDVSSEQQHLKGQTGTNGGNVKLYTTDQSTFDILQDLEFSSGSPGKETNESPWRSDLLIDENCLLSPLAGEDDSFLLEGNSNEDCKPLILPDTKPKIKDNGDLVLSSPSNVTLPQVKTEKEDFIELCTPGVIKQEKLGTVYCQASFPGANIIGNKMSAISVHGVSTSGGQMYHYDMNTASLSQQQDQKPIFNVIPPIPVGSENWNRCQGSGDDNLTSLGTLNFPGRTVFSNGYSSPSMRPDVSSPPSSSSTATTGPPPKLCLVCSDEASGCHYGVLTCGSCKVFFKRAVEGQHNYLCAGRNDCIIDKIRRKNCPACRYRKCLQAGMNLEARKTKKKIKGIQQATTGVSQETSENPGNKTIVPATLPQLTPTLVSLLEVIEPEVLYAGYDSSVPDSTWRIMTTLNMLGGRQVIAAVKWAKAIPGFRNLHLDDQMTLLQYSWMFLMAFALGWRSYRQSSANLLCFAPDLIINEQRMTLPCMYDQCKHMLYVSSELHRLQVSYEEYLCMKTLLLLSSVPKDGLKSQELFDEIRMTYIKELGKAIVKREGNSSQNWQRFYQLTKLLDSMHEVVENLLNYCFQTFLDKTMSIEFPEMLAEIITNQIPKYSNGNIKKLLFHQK
Dual specificity protein kinase CLK4 (Homo sapiens), sequence (Q9HAZ1 whole entry, looked up): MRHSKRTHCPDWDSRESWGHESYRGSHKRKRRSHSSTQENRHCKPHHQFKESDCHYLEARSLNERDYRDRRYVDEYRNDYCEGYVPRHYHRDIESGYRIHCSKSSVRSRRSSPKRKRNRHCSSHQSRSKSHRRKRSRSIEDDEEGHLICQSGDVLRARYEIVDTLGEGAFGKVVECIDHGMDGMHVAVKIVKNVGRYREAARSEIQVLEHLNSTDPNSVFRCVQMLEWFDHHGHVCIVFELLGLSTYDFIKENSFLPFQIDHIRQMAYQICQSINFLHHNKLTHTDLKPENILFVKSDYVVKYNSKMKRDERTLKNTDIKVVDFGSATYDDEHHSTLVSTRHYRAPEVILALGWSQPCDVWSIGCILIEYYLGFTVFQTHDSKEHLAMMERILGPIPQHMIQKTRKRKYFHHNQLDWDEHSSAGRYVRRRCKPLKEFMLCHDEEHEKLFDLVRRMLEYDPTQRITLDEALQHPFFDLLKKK
Lysosomal acid glucosylceramidase (Homo sapiens), sequence (P04062 whole entry, looked up): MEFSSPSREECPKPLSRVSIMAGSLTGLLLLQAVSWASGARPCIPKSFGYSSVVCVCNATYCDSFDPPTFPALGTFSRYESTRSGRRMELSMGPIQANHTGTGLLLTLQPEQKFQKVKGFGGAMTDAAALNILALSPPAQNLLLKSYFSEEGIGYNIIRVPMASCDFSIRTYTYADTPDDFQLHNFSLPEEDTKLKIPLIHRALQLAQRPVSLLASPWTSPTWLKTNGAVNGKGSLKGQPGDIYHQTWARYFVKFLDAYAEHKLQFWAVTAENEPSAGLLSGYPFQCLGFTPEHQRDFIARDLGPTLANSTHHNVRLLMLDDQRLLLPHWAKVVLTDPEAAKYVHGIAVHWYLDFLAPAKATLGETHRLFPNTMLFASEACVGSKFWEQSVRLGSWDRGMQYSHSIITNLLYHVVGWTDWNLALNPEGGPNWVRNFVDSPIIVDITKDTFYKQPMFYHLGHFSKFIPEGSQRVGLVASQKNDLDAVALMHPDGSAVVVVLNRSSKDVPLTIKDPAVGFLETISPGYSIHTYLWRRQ
Cytochrome P450 1A2 (Homo sapiens), sequence (P05177 whole entry, looked up): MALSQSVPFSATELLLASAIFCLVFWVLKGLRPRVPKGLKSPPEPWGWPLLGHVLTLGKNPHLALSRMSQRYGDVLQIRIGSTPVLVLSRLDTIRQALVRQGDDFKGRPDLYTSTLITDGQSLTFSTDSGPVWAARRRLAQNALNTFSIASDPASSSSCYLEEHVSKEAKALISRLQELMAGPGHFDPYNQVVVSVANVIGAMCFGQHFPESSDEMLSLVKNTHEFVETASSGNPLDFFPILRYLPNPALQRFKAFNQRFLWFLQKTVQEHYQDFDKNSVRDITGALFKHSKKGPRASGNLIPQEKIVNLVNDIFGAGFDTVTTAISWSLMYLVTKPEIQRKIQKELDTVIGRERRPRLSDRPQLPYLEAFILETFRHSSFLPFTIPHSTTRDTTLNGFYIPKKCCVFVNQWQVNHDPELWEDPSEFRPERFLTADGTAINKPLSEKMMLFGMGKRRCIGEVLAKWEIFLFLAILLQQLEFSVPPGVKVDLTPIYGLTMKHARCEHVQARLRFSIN
Ubiquitin carboxyl-terminal hydrolase 1 (Homo sapiens), sequence (O94782 whole entry, looked up): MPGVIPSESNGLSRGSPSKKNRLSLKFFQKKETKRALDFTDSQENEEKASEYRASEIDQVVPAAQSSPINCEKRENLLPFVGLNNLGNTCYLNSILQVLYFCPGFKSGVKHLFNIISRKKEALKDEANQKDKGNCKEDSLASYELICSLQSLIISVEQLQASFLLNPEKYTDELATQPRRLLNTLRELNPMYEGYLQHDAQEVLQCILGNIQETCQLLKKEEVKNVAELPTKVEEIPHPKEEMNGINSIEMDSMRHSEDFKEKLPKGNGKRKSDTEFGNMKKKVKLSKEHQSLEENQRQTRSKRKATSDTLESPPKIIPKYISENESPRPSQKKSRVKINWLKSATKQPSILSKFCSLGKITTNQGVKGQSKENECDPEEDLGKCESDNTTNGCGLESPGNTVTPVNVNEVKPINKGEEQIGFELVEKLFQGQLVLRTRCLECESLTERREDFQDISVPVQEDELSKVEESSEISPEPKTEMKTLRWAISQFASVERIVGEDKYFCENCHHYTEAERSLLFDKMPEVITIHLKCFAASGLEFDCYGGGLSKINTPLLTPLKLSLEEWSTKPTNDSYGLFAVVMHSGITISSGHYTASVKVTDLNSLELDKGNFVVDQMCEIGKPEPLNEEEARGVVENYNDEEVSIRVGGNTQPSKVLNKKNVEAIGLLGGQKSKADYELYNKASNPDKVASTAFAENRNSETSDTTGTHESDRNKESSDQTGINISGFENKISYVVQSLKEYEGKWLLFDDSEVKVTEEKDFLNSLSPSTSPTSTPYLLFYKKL
Cytochrome P450 3A4 (Homo sapiens), sequence (P08684 whole entry, looked up): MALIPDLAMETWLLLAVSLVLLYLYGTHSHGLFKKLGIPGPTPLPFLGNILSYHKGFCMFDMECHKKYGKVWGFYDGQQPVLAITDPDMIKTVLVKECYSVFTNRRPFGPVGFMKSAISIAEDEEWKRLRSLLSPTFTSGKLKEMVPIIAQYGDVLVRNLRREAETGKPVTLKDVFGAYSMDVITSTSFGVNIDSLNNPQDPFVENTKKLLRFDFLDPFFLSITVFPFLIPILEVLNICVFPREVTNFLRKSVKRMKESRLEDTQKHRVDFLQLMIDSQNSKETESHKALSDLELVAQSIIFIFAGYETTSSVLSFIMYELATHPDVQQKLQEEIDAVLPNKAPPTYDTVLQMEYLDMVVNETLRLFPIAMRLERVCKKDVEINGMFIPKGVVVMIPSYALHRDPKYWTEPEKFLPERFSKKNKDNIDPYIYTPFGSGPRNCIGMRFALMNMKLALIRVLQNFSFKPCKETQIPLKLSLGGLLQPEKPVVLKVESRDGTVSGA
3',5'-cyclic-AMP phosphodiesterase 4B (Homo sapiens), sequence (Q07343 whole entry, looked up): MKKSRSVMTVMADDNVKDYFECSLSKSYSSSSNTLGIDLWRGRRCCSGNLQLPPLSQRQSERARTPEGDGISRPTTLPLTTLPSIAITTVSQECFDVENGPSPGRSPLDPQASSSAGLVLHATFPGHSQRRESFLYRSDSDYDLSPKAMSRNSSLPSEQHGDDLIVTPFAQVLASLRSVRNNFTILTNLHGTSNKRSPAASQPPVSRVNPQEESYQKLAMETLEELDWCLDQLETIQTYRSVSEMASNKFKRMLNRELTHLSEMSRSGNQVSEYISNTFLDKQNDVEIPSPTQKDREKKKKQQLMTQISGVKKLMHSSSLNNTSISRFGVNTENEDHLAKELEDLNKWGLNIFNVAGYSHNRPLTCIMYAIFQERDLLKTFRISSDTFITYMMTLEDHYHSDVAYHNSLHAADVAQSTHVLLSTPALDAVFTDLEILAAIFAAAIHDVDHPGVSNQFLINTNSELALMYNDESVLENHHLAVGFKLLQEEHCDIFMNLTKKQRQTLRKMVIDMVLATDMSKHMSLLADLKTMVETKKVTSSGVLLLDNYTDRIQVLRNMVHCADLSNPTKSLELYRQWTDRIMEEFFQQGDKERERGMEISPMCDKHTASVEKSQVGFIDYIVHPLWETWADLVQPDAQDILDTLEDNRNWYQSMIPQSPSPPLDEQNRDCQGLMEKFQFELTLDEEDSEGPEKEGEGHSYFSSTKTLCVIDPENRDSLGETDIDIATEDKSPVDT
Cytochrome P450 2D6 (Homo sapiens), sequence (P10635 whole entry, looked up): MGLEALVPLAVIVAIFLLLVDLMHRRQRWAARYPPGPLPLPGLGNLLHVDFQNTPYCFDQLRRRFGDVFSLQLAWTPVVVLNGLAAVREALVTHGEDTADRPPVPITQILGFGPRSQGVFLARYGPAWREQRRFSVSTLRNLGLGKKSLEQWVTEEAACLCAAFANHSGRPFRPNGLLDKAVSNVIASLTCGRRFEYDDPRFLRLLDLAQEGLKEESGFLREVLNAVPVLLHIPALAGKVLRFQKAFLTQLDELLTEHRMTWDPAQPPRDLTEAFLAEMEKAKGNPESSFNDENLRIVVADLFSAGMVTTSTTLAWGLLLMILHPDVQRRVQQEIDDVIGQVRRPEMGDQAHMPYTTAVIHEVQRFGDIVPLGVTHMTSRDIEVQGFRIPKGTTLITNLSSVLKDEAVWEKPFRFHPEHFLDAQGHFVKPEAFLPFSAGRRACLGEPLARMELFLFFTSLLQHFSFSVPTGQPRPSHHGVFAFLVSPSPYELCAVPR

For the molecule `COc1ccccc1CNc1ncnc2ccc(-c3ccccc3CN(C)C)cc12`, the Potency in [1] is > 11.4 µM (inactive); in test [3], 15.8 µM (active); in test [5] it was > 46 µM (inactive); in [6] it was > 46 µM (inactive); in test [9], 2.51 µM (active); in [15] it was 10 µM (active). Further, the activity change, negative = inhibition in test [2] is -6.09% (inactive); in test [12], 5.99% (inactive). Further, the activity, negative = inhibition in [4] is -9.28% (inactive). Besides, the result in test [7], in [10] and in test [11] was inactive. The Potency entry in [8], in [13] and in [14] was “inactive” throughout. Moreover, the max response in test [12] (setting [21]) is -1.21%; in test [12] (setting [22]), 3.46%.

Consider `Cc1ccc(C(=O)N/C(=C\c2cccs2)c2nc3ccccc3[nH]2)cc1`, for which the Potency entry in test [14] and in test [15] was “inactive” in each case. The max response in test [16] was 8.84% (inactive).

Consider `COc1ccc(-n2c(=O)c(-c3ccccc3)nc3cnc(N4CCN(C)CC4)nc32)cc1`, for which the Potency in [1] is > 11.4 µM (inactive); in test [3], 20 µM (active); in test [5] it was > 9.22 µM (inactive); in test [6], > 46 µM (inactive); in test [15], 25.1 µM (active). Further, the activity change, negative = inhibition in test [2] was 14.5% (inactive); in test [17], 5.17% (inactive); in test [12], 0.696% (inactive). For the same molecule, the activity, negative = inhibition in [4] is 12.2% (inactive). The call in test [7] was inactive. The Potency result in [18], in [19], in test [20], in [13] and in test [14] was “inactive” each time. The values for the max response in [12] (setting [21]), in [12] (setting [22]) and in [16] were 22%, 20% and 12.9% (inactive), respectively.
